HT1080 IDH1KD tx – qHTS for induction of synthetic lethality in tumor cells producing 2HG: qHTS for the HT-1080-IDH1KD cell line; HT-1080 IDH1 knockdown viability, ATP luminescence, 48 h; Potency, µM (titrated, usually from 46.1 µM), without a hit: at the highest dose activity, negative = toxicity, usual class: cytotoxic; hit rate 2% among 360,000;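 note: 0% = DMSO wells and -100% = cell-free medium wells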
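HT-1080-IDH1KD cells (IDH1 knocked down), 750/well in RPMI with 5% FBS, treated with compound 48 h at 37 degrees C. Viability by CellTiter-Glo luminescence, normalised to DMSO and no-cell wells; concentration-response curves classed.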
TDP1 cell noCPT – qHTS for Inhibitors of human tyrosyl-DNA phosphodiesterase 1 (TDP1): qHTS in cells in absence of CPT. DT40 Tdp1-/- hTDP1 cells, no CPT, ATP luminescence, 48 h. Potency, µM (highest dose often 46.2 µM), for inactives: at the highest dose activity change, negative = growth inhibition, actives largely listed as inhibitors. hit rate 15% among 420,000. AID 686978, 2013; note: nearly all actives have a fitted effect of over 55% in size
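Seeded 400 DT40-hTDP1 cells/well (vehicle DMSO, no 20 nM CPT); pinned compounds; ≥48 hr at 37 °C; CellTiter-Glo luminescence as viability measure.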
KB-3-1 cytotox – qHTS assay for MDR1-selective chemotherapeutics: Primary screen using the parental adenocarcinoma cell KB-3-1. KB-3-1 viability, CellTiter-Glo ATP luminescence, 72 h. Potency, µM (highest dose often 46.1 µM), usual class: cytotoxic. hit rate 1.4% among 400,000. AID 1347075, 2019; note: nearly all actives have a fitted effect of over 60% in size
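Using CellTiter-Glo luminescence, growth of non-resistant KB-3-1 adenocarcinoma cells is assessed 72 h after pin-tool compound addition at 37 °C. Normalized responses across the concentration series yield fitted curves.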
KB-V1 MDR tox – qHTS assay for MDR1-selective chemotherapeutics: Primary screen using the drug-selected MDR subline cells KB-V1; KB-V1 MDR cells viability, CellTiter-Glo, 72 h; Potency, µM (series often up to 46.1 µM), most hits filed as cytotoxic; hit rate 3.4% among 400,000; note: nearly all actives have a fitted effect of over 60% in size
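Luminescent ATP read-out (CellTiter-Glo, 10 min) measures survival of drug-selected KB-V1 MDR cells after 72 h, 37 degrees C compound exposure. Medium: phenol-red-free DMEM, 10% FBS. Values from fitted concentration-response curves.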
HT1080-NT tox – qHTS for induction of synthetic lethality in tumor cells producing 2HG: qHTS for the HT-1080-NT fibrosarcoma cell line. HT-1080-NT fibrosarcoma viability, CellTiter-Glo ATP luminescence, 48 h. hit rate 1.6% among 360,000. Potency, µM (titrated, usually from 46.1 µM), for the others: at the highest dose activity, negative = less viability, hits mostly cytotoxic;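 note: NT is the 2HG producing partner of a matched IDH1 knockdown line; 0% = DMSO-treated cells and -100% = media-only wells without cells; nearly all actives have a fitted effect of over 55% in size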
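Viability by CellTiter-Glo luminescence after 48 h compound exposure at 37C of HT-1080-NT cells (750/well, RPMI, 5% FBS). % activity scaled between DMSO wells and medium-only wells, then curve-fitted and categorized by curve class.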
TDP1 cell CPT – qHTS for Inhibitors of human tyrosyl-DNA phosphodiesterase 1 (TDP1): qHTS in cells in presence of CPT | chicken DT40 Tdp1-/-;hTDP1 cells + 20 nM CPT, ATP luminescence, 48 h | Potency, µM (doses to about 46.2 µM), for inactives: at the highest dose activity change, negative = growth inhibition, actives largely listed as inhibitors | hit rate 12% among 420,000; note: nearly all actives have a fitted effect of over 55% in size
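Chicken DT40 Tdp1-/- cells stably complemented with human TDP1 were seeded at 400 cells/well in medium containing 20 nM camptothecin, exposed to pin-transferred compounds, and grown at 37 °C for at least 48 hr. Viability was read as ATP luminescence.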
Starred values were filed as active, the others as inactive; i = inactive; ? = inconclusive; nt = no result given; ! = not active in a repeat; [ ] = dose if it differs, or a comment. Hits are enriched below; roughly 19% of the tested compounds scored in any of these assays. Calls come from the whole dose curve; as a rule, active = well fitted curve in the direction sought with a large enough effect; inconclusive = small, poorly fitted or top-dose-only effect, or another doubt; inactive = no such curve, though single readings can be large; an effect the other way counts as inactive or inconclusive. Unless noted, % is set by controls: 0 for no effect and ±100 for the full control effect; potency is the fitted concentration of half-maximal effect.

SMILES | HT1080 IDH1KD tx | TDP1 cell noCPT | KB-3-1 cytotox | KB-V1 MDR tox | HT1080-NT tox | TDP1 cell CPT
CCN(Cc1ccccc1)S(=O)(=O)c1ccc(C(=O)Nc2nnc(C3CC3)o2)cc1 | -17.4% | 16.4µM* | ? | i | -14.8% | ?
O=C(O)c1ccc(NC(=O)c2ccccc2NC(=O)c2ccccc2Cl)cc1 | 4.7% | -0.5% | i | i | 6.1% | 29.5%
Cc1cc(S(=O)(=O)N2CCN(c3ccccc3C)CC2)ccc1F | -24.4% | ? | i | i | -6.3% | 3.1%
CCCCn1c(N)c(N(CC)C(=O)C2CCC2)c(=O)[nH]c1=O | -0.2% | 15.4% | i | ? | -2.0%[9.24 µM] | -1.8%
CCCc1nn2c(=O)cc(COc3ccc(/C=C(\C#N)C(=O)Nc4ccccc4)cc3)nc2s1 | nt | -16.7% | i | ? | nt | -5.1%
CCOc1ccccc1C(=O)NCc1nc2cccnc2n1Cc1ccc(C)cc1 | nt | 16.4µM* | nt | nt | nt | 18.4µM*
CCOC(=O)c1nn(-c2ccccc2C)c2nc(-c3ccc(C)cc3)c(C#N)c(=O)n12 | -9.8% | ? | i | i | -3.4% | ?
COc1ccc(C(=O)N2CCN(C(=O)COc3ccccc3)CC2)cc1OC | nt | nt | i | i | nt | nt
CN(C)CC(C)(O)c1ccc2c(c1)CN(Cc1cccn1-c1ncccn1)CCO2 (stereo not given) | nt | -14.4% | nt | nt | nt | 4.3%[9.04 µM]
CCOC(=O)c1cccc(NC(=O)CSc2ncc3c(n2)-c2ccc(Cl)cc2N(Cc2ccccc2)S3(=O)=O)c1 | nt | 1.46µM* | i | i | nt | ?
COc1ccc(N2CCN(C(=O)Cn3cnc4c(cnn4-c4ccc(C)cc4)c3=O)CC2)cc1 | 18.5% | 9.3% | i | i | 14.7% | 15.1%
CN(C(=O)CN1C(=O)c2cccc(N)c2C1=O)C1CCCCC1 | -0.7% | 8.0% | i | ? | -0.3%[9.24 µM] | -6.7%
COC(C[C@@H](O)C[C@H](O)COCc1ccccc1)OC | 13.7% | 9.4% | i | i | 16.1% | 1.6%
O=S(=O)(c1ccc(N2CCN(CCO)CC2)nc1)N1CCCCC1 | 9.9% | -24.5% | i | i | 7.0% | 4.8%
COc1cccc(/C=N/NC(=O)CNC(=O)c2cccnc2)c1O | 11.6µM* | 7.31µM* | i | i | ? | -102.7%
CCC(=O)NC(NC(=S)Nc1cccc2cccnc12)C(Cl)(Cl)Cl (stereo not given) | -1.1% | 14.6µM* | i | i | -1.2% | 18.4µM*
CN(C(=O)c1cccc(NC(=O)C2CCN(C(=O)OC(C)(C)C)CC2)c1)C1CCCCC1 | -9.6% | 13µM* | i | i | -3.6% | 20.6µM*
Cc1cc(C(=O)Cn2cnc3ccccc3c2=O)c(C)n1C1CC1 | 1.7% | 1.1% | i | i | 0.8% | -1.5%
COc1cc2c(cc1NC(=O)c1ccncc1)oc1ccccc12 | ? | 20.6µM* | i | i | -19.7% | ?
Cc1ccc(S(=O)(=O)N2CCOCC2)cc1NC(=O)CN(C)CC(=O)Nc1cccc(F)c1 | -11.5% | 20.6µM* | i | i | -13.9% | ?
Cc1ccc(-n2c(O)c(C=NCc3ccccn3)c3ccccc3c2=O)cc1C | ? | 25.9µM* | i | i | -26.0% | 8.2µM*
CC1(c2nc3ccccc3[nH]2)CCCC2=Nc3ccccc3CN21 (stereo not given) | -18.6% | 18.4µM* | i | i | -1.6% | ?
CCN1CCN(CCNC(=O)c2ccc(CS(=O)c3ccc(Cl)cc3)o2)CC1 (stereo not given) | 6.0% | 9.7% | i | i | 2.1% | -4.9%
COC(=O)C1=CN(c2ccc(N3CCOCC3)cc2)C(N)=C(C#N)C1c1ccccc1 (stereo not given) | -9.6% | 18.4µM* | ? | i | -14.4% | ?
COc1cc(/C=C(/C#N)c2nc(-c3cc4ccccc4oc3=O)cs2)ccc1O | nt | 2.91µM* | i | i | nt | -1.6%
SMILES | HT1080 IDH1KD tx | TDP1 cell noCPT | KB-3-1 cytotox | KB-V1 MDR tox | HT1080-NT tox | TDP1 cell CPT
CC(CC(=O)c1cccs1)CC(=O)c1cccs1 | -9.9% | -6.1% | i | i | 3.6% | -22.3%
CCOc1ccccc1N1CCN(C(=O)CNC(=O)c2ccc(OC)c(OC)c2)CC1 | 4.7% | ? | ? | i | -3.1% | 4.0%
CCc1noc(C)c1C(=O)N1CCN(S(=O)(=O)c2ccc(Br)cc2Cl)CC1 | -3.3% | -8.1% | i | i | 0.6% | ?
Cc1cc(C(=O)N2CCN(c3cccc(Cl)c3)CC2)c(C)o1 | 16.4µM* | 16.4µM* | 23.1µM* | i | ? | 18.4µM*
CCOc1ccc(NC(=O)c2sc3nc4n(c(=O)c3c2C)CCC4)cc1 | 4.0% | -12.5% | i | i | 9.5% | ?
CN1CCS/C1=C/C=C1/SC(=S)N(Cc2ccccc2)C1=O | -14.4% | ? | ? | i | 0.0% | ?
CCN1CCC(N(Cc2cccc(OC)c2)C(=O)Nc2cccc(C(F)(F)F)c2)CC1 | nt | 20.6µM* | i | i | nt | ?
O=C(C[C@@H]1C/C=C\C[C@H](Cc2ccc(F)cc2)C(=O)OCCNC1=O)N[C@H](CO)Cc1ccccc1 | 7.1% | 16.4µM* | i | ? | 8.6% | ?
O=C(CSc1nc2nn(-c3ccccc3)c(=O)c-2c2n1CCCCC2)Nc1ccccc1[N+](=O)[O-] | -4.8% | ? | i | i | -12.9% | 20.6µM*
COc1cc(OC)c2c(-c3cccc(-c4ccc(CO)cc4)c3)cc(=O)oc2c1 | 0.517µM* | 0.581µM* | ? | 2.59µM* | ? | 1.3µM*
Cc1c(C(=O)NCC2(N3CCCCC3)CCCC2)cnn1-c1nccc(-c2ccccc2F)n1 | nt | -7.4% | nt | nt | nt | 0.4%[9.04 µM]
